In PubChem BioAssay:
Values joined by “and” are separate entries in the source; they are usually repeats but may differ in a detail not shown here. Equal entries are not always repeated. Values without a mark were called inactive. Active and inactive are the calls of the source.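 How the source made its calls: active means thallium flux through the channel raised or lowered by more than 3 SD from vehicle-only wells, actives on both sides; inactive means the rest.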

Columns and labels:
[1] = system: F380Y; assay: modulators of BK channel variants, profiling panel, selectivity assay, cell-based, U2OS BacMam, thallium flux, beta subunits (AID 1259406); details: at 30 µM;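 further: initial slope of Thallos dye fluorescence rise after thallium is added; log ratio against the mean of 0.3% DMSO vehicle wells on the same plate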
[2] = system: F380Y/beta1; assay: as above; details: at 30 µM

| SMILES | log fold change Tl+ flux [1] | log fold change Tl+ flux [2] |
| --- | --- | --- |
| COc1ccc(CC2c3cc(OC)c(OC)cc3CC[N+]2(C)CCC(=O)OCCCCCOC(=O)CC[N+]2(C)CCc3cc(OC)c(OC)cc3C2Cc2ccc(OC)c(OC)c2)cc1OC (stereo unspecified) | -0.0106 |  |
| Cc1[nH]c(=O)c(C#N)cc1-c1ccncc1 | 0.00987 | -0.00723 |
| c1cnc(N2CCN(Cc3ccc4c(c3)OCO4)CC2)nc1 | -0.0152 |  |
| Nc1nc(F)nc2c1ncn2[C@@H]1O[C@H](CO)[C@@H](O)[C@@H]1O | 0.0242 | -0.00658 |
| CC(C)(C)C(O)/C=C/c1ccc2c(c1)OCO2 (stereo unspecified) | -0.0156 | 0.105 (active) |
| CN1CCC(=C2c3ccccc3CCc3sccc32)CC1 | -0.0249 |  |
| C[C@@H]1CN(CCCn2c3ccccc3c3ccccc32)C[C@H](C)N1 | 0.145 (active) | 0.208 (active) |
| CCc1oc2ccccc2c1C(=O)c1cc(Br)c(O)c(Br)c1 | 0.395 (active) | 0.958 (active) |
| COC(=O)C1=C(C)NC(C)=C(C(=O)O[C@@H]2CCCN(Cc3ccccc3)C2)[C@@H]1c1cccc([N+](=O)[O-])c1 | -0.0664 | -0.000881 |
| CN(CCCN1c2ccccc2CCc2ccccc21)CC(=O)c1ccc(Cl)cc1 | -0.0806 | -0.0237 |
| CCN1CCCC1CNC(=O)c1cc(S(=O)(=O)CC)c(N)cc1OC (stereo unspecified) | 0.00396 | 0.016 |
| Cc1ncc([N+](=O)[O-])n1CC(O)CCl (stereo unspecified) | -0.0142 | -0.0206 |
| OCc1cccnc1 | -0.0134 | -0.0115 |
| O=c1[nH]cnc2c1ncn2[C@H]1CC[C@@H](CO)O1 | -0.00984 | -0.0163 |
| CN(Cc1cnc2nc(N)nc(N)c2n1)c1ccc(C(=O)N[C@@H](CCC(=O)O)C(=O)O)cc1 | -0.0413 |  |
| CCCc1c(OCCCCc2nn[nH]n2)ccc(C(C)=O)c1O | 0.0613 |  |
| CC1(C)O[C@@H]2C[C@H]3[C@@H]4C[C@H](F)C5=CC(=O)C=C[C@]5(C)[C@@]4(F)[C@@H](O)C[C@]3(C)[C@]2(C(=O)CO)O1 | 0.2 (active) | 0.211 (active) |
| Cc1ccc(NC(=O)c2ccc(CN3CCN(C)CC3)cc2)cc1Nc1nccc(-c2cccnc2)n1 | 0.141 (active) |  |
| CNCC(O)c1ccc(O)c(O)c1 (stereo unspecified) | -0.0223 | -0.0248 |
| CC(C(=O)O)c1ccc(CC2CCCC2=O)cc1 (stereo unspecified) | -0.0107 | -0.0699 |
| CCOc1cc(N)c(Cl)cc1C(=O)NCC1CN(Cc2ccc(F)cc2)CCO1 (stereo unspecified) | -0.0328 | 0.0819 |
| CC(Oc1c(Cl)cccc1Cl)C1=NCCN1 (stereo unspecified) | 0.00819 | -0.000881 |
| CN(C)CCCSc1ccccc1NC(=O)/C=C/c1ccccc1 | 0.0773 |  |
| C[C@]12C[C@H](O)[C@H]3[C@@H](CCC4=CC(=O)CC[C@@]43C)[C@@H]1CC[C@@H]2C(=O)CO | 0.0367 | 0.0921 |

| SMILES | log fold change Tl+ flux [1] | log fold change Tl+ flux [2] |
| --- | --- | --- |
| O=C(CCNNC(=O)c1ccncc1)NCc1ccccc1 | 0.000985 | 0.00246 |
| CC(C)(C(=O)c1cccnc1)c1cccnc1 | -0.0599 | 0.0309 |
| C#C[C@]1(O)CC[C@H]2[C@@H]3CCc4cc(O)ccc4[C@H]3CC[C@@]21C | 0.0259 |  |
| Clc1ccc2nsnc2c1NC1=NCCN1 | -0.038 | -0.0369 |
| CC(C)[C@H](N)C(=O)OCCOCn1cnc2c(=O)[nH]c(N)nc21 | -0.0232 | -0.0206 |
| CC1CCN(CCCC(=O)c2ccc(F)cc2)CC1 | 0.0312 |  |
| CCN(CC)CCNC(=O)c1cc(Cl)c(N)cc1OC | -0.00476 | -0.00572 |
| O=C1[C@H]2CCCC[C@H]2C(=O)N1CCCCN1CCN(c2nsc3ccccc23)CC1 | 0.0537 | 0.0543 |
| CC[N+](C)(CC)CCOC(=O)C(O)(c1ccccc1)C1CCCCC1 (stereo unspecified) | -0.192 (active) | -0.0336 |
| COc1ccc(C(=O)NCc2ccc(OCCN(C)C)cc2)cc1OC | -0.0346 | -0.00341 |
| CC(C)NCC(O)COc1ccc(CCOCC2CC2)cc1 (stereo unspecified) | -0.00418 | 0.0244 |
| CN(C)CC/C=C1/c2ccccc2COc2ccc(CC(=O)O)cc21 | 0.0275 | 0.0119 |
| CC(=O)OCC(=O)NCCCOc1cccc(CN2CCCCC2)c1 | -0.0125 | -0.015 |
| COC(=O)CCc1ccc(OCC(O)CNC(C)C)cc1 (stereo unspecified) | -0.0174 | 0.0192 |
| COc1cc2c(cc1OC)C(=O)C(CC1CCN(Cc3ccccc3)CC1)C2 (stereo unspecified) | 0.0206 | -0.0145 |
| CN(CCOc1ccc(NS(C)(=O)=O)cc1)CCc1ccc(NS(C)(=O)=O)cc1 | 0.0506 | 0.0264 |
| Cc1cccc(C)c1NC(=O)C(C)N (stereo unspecified) | -0.00461 | -0.0545 |
| Cc1cnc(NC(=O)C2=C(O)c3ccccc3S(=O)(=O)N2C)s1 | -0.00196 | -0.0291 |
| COc1ccc(C2CNC(=O)C2)cc1OC1CCCC1 (stereo unspecified) | -0.0147 | -0.0167 |
| COc1cc(C(=O)NC2CCCNC2)cc(OC)c1OC (stereo unspecified) | -0.0595 | -0.0621 |
| COc1ccccc1OCC(O)CN1CCN(CC(=O)Nc2c(C)cccc2C)CC1 (stereo unspecified) | 0.091 | 0.0232 |
| COC(=O)C1=C(C)NC(C)=C(C(=O)OCC(C)C)C1c1ccccc1[N+](=O)[O-] (stereo unspecified) | 0.333 (active) | 0.689 (active) |
| CN1CCC(=C2c3ccccc3C=Cc3ccccc32)CC1 | 0.15 (active) | -0.0427 |
| CNS(=O)(=O)Cc1ccc2[nH]cc(CCN(C)C)c2c1 | 0.0165 | -0.000461 |

| SMILES | log fold change Tl+ flux [1] | log fold change Tl+ flux [2] |
| --- | --- | --- |
| NC(=O)OCC(COC(N)=O)c1ccccc1 | -0.103 | -0.0115 |
| CCCN1CCCC[C@H]1C(=O)Nc1c(C)cccc1C | 0.0271 | 0.0176 |
| O=C1c2cccc3c2[C@H](CCC3)CN1[C@@H]1CN2CCC1CC2 | 0.0472 | 0.0342 |
| CCOC(=O)[C@H](CCc1ccccc1)N[C@@H](C)C(=O)N1[C@H](C(=O)O)C[C@@H]2CCC[C@@H]21 | -0.0209 and 0.0487 | -0.00638 and 0.058 |
| O=C1Nc2ccc(Cl)cc2[C@@](C#CC2CC2)(C(F)(F)F)O1 | 0.0449 | 0.167 (active) |
| Brc1c(NC2=NCCN2)ccc2nccnc12 | -0.0564 | 0.00839 |
| COC1=C(OC)C(=O)C(CCCCCCCCCCO)=C(C)C1=O | -0.163 (active) | 0.138 (active) |
| C[C@H](NC(CCc1ccccc1)C(=O)O)C(=O)N1CCC[C@H]1C(=O)O (stereo partly specified) | 0.0291 | 0.00867 |
| CC1(C)S[C@@H]2[C@H](N=CN3CCCCCC3)C(=O)N2[C@H]1C(=O)O | 0.00482 | 0.0062 |
| COc1cc(C)nc(-n2nc(C)cc2OC)n1 | -0.0134 | -0.00765 |
| COc1cc(OC)c(C(=O)CCCN2CCCC2)c(OC)c1 | -0.00984 | -0.00851 |
| COc1cc2nc(N3CCN(C(=O)C4CCCO4)CC3)nc(N)c2cc1OC (stereo unspecified) | 0.0434 | -0.102 |
| CC(C)(C#N)c1cc(Cn2cncn2)cc(C(C)(C)C#N)c1 | 0.0287 | 0.000378 |
| CC(C)c1ccc2oc3nc(N)c(C(=O)O)cc3c(=O)c2c1 | 0.0548 | 0.0494 |
| O=C(NCCO[N+](=O)[O-])c1cccnc1 | 0.0612 | 0.00537 |
| C[C@@H]1C[C@H]2[C@@H]3C[C@H](F)C4=CC(=O)C(Cl)=C[C@]4(C)[C@@]3(F)[C@@H](O)C[C@]2(C)[C@@]1(O)C(=O)CO | 0.0685 | 0.0734 |
| CCN(CC)CC1CCCCN1CC(=O)N1c2ccccc2C(=O)Nc2cccnc21 (stereo unspecified) | -0.00678 | 0.0276 |
| CC(=O)Nc1ccc(CC(=O)O)cc1 | -0.0209 | -0.00468 |
| NS(=O)(=O)c1cc(C(=O)O)c(NCc2ccco2)cc1Cl | -0.0179 | -0.0049 |
| Cc1nc2n(c(=O)c1CCN1CCC(c3noc4cc(F)ccc34)CC1)CCCC2 | 0.0311 | -0.00468 |
| CC(=O)O[C@H]1C[C@@H]2CC[C@@H]3[C@H](CC[C@@]4(C)[C@H]3C[C@H]([N+]3(C)CCCCC3)[C@@H]4OC(C)=O)[C@@]2(C)C[C@@H]1N1CCCCC1 | 0.0327 | 0.014 |
| CCN1CCC[C@H]1CNC(=O)c1cc(S(N)(=O)=O)ccc1OC | -0.0719 | 0.000794 |
